Our source for the growth values is PubChem BioAssay (NCI).

Test systems include T-47D breast; BT-549 breast; MDA-MB-435 melanoma; SW-620 colon; MCF7 breast; HCT-116 colon; HCC-2998 colon; KM12 colon.
Assay in all cases: NCI-60 one-dose screen, 48 h (100 = growth as untreated, 0 = no growth, -100 = all killed)
What all share (conditions): 10 µM unless noted

The structures appear in SMILES notation. Compounds without any hit were thinned out: in the full panel of roughly 83,000, 20% have a hit.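 Each cell line was grown in a 96-well plate and treated with one concentration of compound for 48 hours. Values below 10 were considered active.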 A number with no mark means an inactive call. Active and inactive are the calls of the source.

For `N#C/C(=C(/O)CCCO)c1nc2ccccc2c(=O)[nH]1`, the growth was 101% in the experiment on T-47D breast; 109% in the experiment on BT-549 breast; 168% with MDA-MB-435 melanoma; 108% in the experiment with SW-620 colon; 86.6% with MCF7 breast; 98.9% in the experiment with HCT-116 colon. Further, the growth in the experiment on HCC-2998 colon is 73.5%; in the experiment with KM12 colon, 100%.

On to `Cn1cc(-c2nnc(-c3cn(C)c4ncccc34)o2)c2ccccc21`, for which the growth in the experiment on T-47D breast is 12.2%; in the experiment on BT-549 breast it was 42.4%; with MDA-MB-435 melanoma it was -32.8% (active); in the experiment on SW-620 colon, 26.7%; with MCF7 breast, 20.2%; with HCT-116 colon, 23%. Further, the growth in the experiment with HCC-2998 colon is 65.7%; in the experiment on KM12 colon, 22.1%.

As to `Cn1cc(-c2nnc(-c3cn(C)c4ncc(Br)cc34)s2)c2cc(Br)ccc21`, the growth was 67.6% in the experiment with T-47D breast; 96.2% in the experiment on BT-549 breast; 92.1% in the experiment on MDA-MB-435 melanoma; 96.4% with SW-620 colon; 74.1% in the experiment with MCF7 breast; 96.4% with HCT-116 colon. Further, the growth is 103% in the experiment with HCC-2998 colon and 94.6% in the experiment on KM12 colon.

`CCc1cccc(Cl)c1`: the growth with T-47D breast is 107%; in the experiment with BT-549 breast, 92%; in the experiment on MDA-MB-435 melanoma it was 107%; in the experiment with SW-620 colon, 111%; in the experiment on MCF7 breast, 99.4%; with HCT-116 colon, 104%. In addition, the growth is 106% in the experiment on HCC-2998 colon and 101% in the experiment on KM12 colon.

As to `Cc1cnc(N)nc1OCC(C)(C)CNC(=O)c1cccc(-c2ccc(S(=O)(=O)Nc3ccc4c(c3)N(C(=O)C3CC3)CCC4)cc2)c1`, the growth is 20% in the experiment with T-47D breast; 78% in the experiment with BT-549 breast; 50.4% with MDA-MB-435 melanoma; 73.9% in the experiment with SW-620 colon; 43.6% with MCF7 breast; 61.3% in the experiment on HCT-116 colon. Moreover, the growth in the experiment with HCC-2998 colon is 72.6%; with KM12 colon it was 61.8%.

Take `O=c1cc(-c2ccccc2)oc2c(O)c(O)ccc12`: the growth in the experiment on T-47D breast is 68.2%; with BT-549 breast, 67.4%; in the experiment on MDA-MB-435 melanoma, 68.8%; in the experiment on SW-620 colon it was 58%; in the experiment on MCF7 breast, 60.9%; with HCT-116 colon, 39%. In addition, the growth in the experiment with HCC-2998 colon was 74.8%; with KM12 colon, 65.3%.

Take `O=c1[nH]c(CN2CCN(c3cccc(Cl)c3)CC2)nc2cc(Cl)ccc12`: the growth with T-47D breast was 75.9%; with BT-549 breast it was 110%; with MDA-MB-435 melanoma, 103%; in the experiment with MCF7 breast it was 86.2%; in the experiment with HCT-116 colon, 92.4%; in the experiment with HCC-2998 colon it was 96.2%. The growth in the experiment with KM12 colon is 99%.

Turning to `NC1=NC(=O)NC1(c1ccccc1)c1ccccc1`, the growth in the experiment on T-47D breast is 80.3%; in the experiment with BT-549 breast it was 131%; in the experiment with MDA-MB-435 melanoma, 104%; with SW-620 colon, 99.2%; in the experiment with MCF7 breast it was 99.8%; in the experiment on HCT-116 colon, 99.9%. Further, the growth in the experiment on KM12 colon is 103%.

As for `O=C(N/N=C1\c2ccccc2-c2cccc(C(=O)O)c21)c1ccc(O)cc1`, the growth in the experiment with T-47D breast was 104%; in the experiment on BT-549 breast, 83.7%; in the experiment on MDA-MB-435 melanoma it was 99.1%; in the experiment on SW-620 colon, 84.3%; in the experiment on HCT-116 colon it was 99.4%; in the experiment with HCC-2998 colon, 98.9%. In the experiment with KM12 colon, the growth was 105%.

With `Cc1ccc(S(=O)(=O)NCCCNc2nccc(-c3c(-c4cccc(F)c4)nc4occn34)n2)cc1`, the growth in the experiment with T-47D breast is 39.5%; with BT-549 breast, 92.1%; with MDA-MB-435 melanoma it was 43.4%; in the experiment on SW-620 colon, 76.8%; in the experiment with HCT-116 colon, 53.6%; with HCC-2998 colon, 117%. Also, in the experiment with KM12 colon, the growth was 77.6%.

`CC(C)C1=NOC(=O)C1=Cc1cn(-c2ccccc2)nc1-c1ccc(Br)cc1`: the growth in the experiment with T-47D breast was 74.8%; in the experiment on BT-549 breast, 119%; in the experiment on MDA-MB-435 melanoma it was 71.3%; in the experiment with SW-620 colon it was 57.7%; in the experiment on HCT-116 colon, 64.2%; in the experiment on HCC-2998 colon it was 76.2%. Further, the growth with KM12 colon is 85.4%.

As to `CC(C)OC(=O)Nc1cc(F)c(F)cc1F`, the growth in the experiment on T-47D breast is 104%; in the experiment on BT-549 breast, 104%; in the experiment with MDA-MB-435 melanoma it was 103%; in the experiment with SW-620 colon, 99.2%; in the experiment with MCF7 breast it was 94.3%; with HCT-116 colon, 110%. The growth in the experiment on KM12 colon is 101%.

Turning to `COc1cc(/C=C/C(=O)/C=C/c2ccc(-n3ccnc3)cc2)ccc1O`, the growth was 58% in the experiment on T-47D breast; 102% in the experiment with BT-549 breast; -9.19% (active) in the experiment on MDA-MB-435 melanoma; 6.22% (active) in the experiment with MCF7 breast; 97.5% in the experiment on HCT-116 colon; 42.7% in the experiment with HCC-2998 colon. The growth in the experiment on KM12 colon was -42.4% (active).

With `Cc1cc(-c2ccc(N=Nc3c(S(=O)(=O)O)cc4cc(S(=O)(=O)O)cc(N)c4c3O)c(C)c2)ccc1N=Nc1cc(S(=O)(=O)O)c2ccccc2c1O`, the growth was 99.6% in the experiment with T-47D breast; 107% in the experiment with BT-549 breast; 104% in the experiment with MDA-MB-435 melanoma; 92.2% in the experiment on MCF7 breast; 96.4% with HCT-116 colon; 104% with HCC-2998 colon. Besides, in the experiment with KM12 colon, the growth is 102%.

Take `O=[N+]([O-])c1cccc(/C=C/c2ccc3ccccc3n2)c1`: the growth in the experiment on T-47D breast was 79.5%; in the experiment on BT-549 breast, 73.7%; with MDA-MB-435 melanoma it was 79.8%; in the experiment with SW-620 colon, 85.5%; with HCT-116 colon it was 82.4%; in the experiment with HCC-2998 colon, 81%. Moreover, the growth in the experiment on KM12 colon is 82.7%.

For the compound `CC(C)=CC/C=C(/C)[C@H]1CC[C@]2(C)[C@@H]1CC[C@@H]1[C@@]3(C)CCCNC(C)(C)[C@@H]3CC[C@]12C`, the growth with T-47D breast was -50.9% [100 µM] (active); with BT-549 breast, -54.9% [100 µM] (active); in the experiment on MDA-MB-435 melanoma, -75.4% [100 µM] (active); in the experiment on SW-620 colon, -57.5% [100 µM] (active); in the experiment with MCF7 breast it was -54.6% [100 µM] (active); with HCT-116 colon it was -61% [100 µM] (active). In the experiment with KM12 colon, the growth was -57.4% [100 µM] (active).

With `CCN(CC)CCCOc1ccc2c(c1)O/C(=C\c1cccc(OC)c1)C2=O`, the growth in the experiment on T-47D breast is 87.6%; in the experiment with BT-549 breast it was 78.4%; in the experiment on MDA-MB-435 melanoma, 91.9%; in the experiment with SW-620 colon, 73.9%; in the experiment with MCF7 breast it was 72.8%; in the experiment with HCT-116 colon, 51.8%. The growth in the experiment on KM12 colon was 93.2%.

Take `CC(C)C1=NOC(=O)C1=Cc1cn(-c2ccco2)nc1-c1ccccc1`: the growth in the experiment on T-47D breast was 49%; in the experiment on BT-549 breast it was 116%; with MDA-MB-435 melanoma, 91.9%; in the experiment with SW-620 colon it was 84%; in the experiment on HCT-116 colon it was 58.2%; in the experiment on HCC-2998 colon, 101%. In addition, the growth in the experiment on KM12 colon is 85.2%.

Consider `Cc1ccc(S(=O)(=O)Nc2ccccc2)cc1N`, for which the growth was 101% in the experiment on T-47D breast; 49.5% in the experiment on BT-549 breast; 92.6% in the experiment on MDA-MB-435 melanoma; 99.7% in the experiment with SW-620 colon; 91.8% with MCF7 breast; 107% in the experiment on KM12 colon.

In the case of `O=S(=O)(NCCNc1nccc(-c2c(-c3cccc(F)c3)nc3occn23)n1)c1ccc(C(F)(F)F)cc1`, the growth in the experiment with T-47D breast is 61.9%; in the experiment on BT-549 breast, 106%; with MDA-MB-435 melanoma, 76.3%; in the experiment with SW-620 colon, 101%; with HCT-116 colon it was 76.5%; with HCC-2998 colon, 125%. Further, in the experiment with KM12 colon, the growth is 92%.

As to `COc1ccc2nc3ccccc3c(NCCNCCO)c2c1`, the growth with T-47D breast is 4.93% (active); in the experiment with BT-549 breast it was 8.11% (active); in the experiment with MDA-MB-435 melanoma, -53.8% (active); with MCF7 breast it was 2.08% (active); with HCT-116 colon, -36.5% (active); with HCC-2998 colon, -72.5% (active). Further, the growth in the experiment with KM12 colon is -30.5% (active).
